For 16 sequences, sensor-assay potency score (higher = more potent) results are on record in the OligoGym collection.
Also: reference of the scale not given here.

In the first test the target is DPM2. Put plainly: pooled miR-30 sensor sort-seq; sequence = guide strand. The note with it: shRNA.
As to TCTTGGTCTTCAGCATCACATA, the sensor-assay potency score (higher = more potent) is -1.79.
Still for that read-out and setting: for TCTCTTGGTCTTCAGCATCACA the value was -1.19; for TTGTGGATGACATGCTGACTGT, -1.33; for TGAACAGTCCCACAAACAGGAG, -1.56.

The target in a further test is DPP3. Described as above. Conditions: shRNA.
Consider TAGTTGGGGATGTTGATGCCGG, for which the sensor-assay potency score (higher = more potent) was -0.85.
The same measure, in the same setting: the figure for TTGTCCTGGATCCAGAAGCGGG is -1.46; for TTCCTTACGCAGCAGCACCGTG it is -1.18; for AAGATCTCCAGCACTTGCGGGT it is -0.379.
On the same count and under the same terms, the figure for AAGTTGGGAACAAACTTGGTGT is -0.148; for TTGTCCTTCTCAAAGGTTGGGG it is -0.0545.
TGTTGGAGTAAACACCCGCGGC gave a sensor-assay potency score (higher = more potent) of -1.37.
On the same count and under the same terms, for TCGACCTCTTTGAAGAGCCGGG the value was -0.473.
The same measure, in the same setting: for TTGGTGTCACCAAAGGACTTGT the value was -0.525; for TTGTAGTTGCCCATGTTGGAGT, -1.16.
On the same count and under the same terms, for TCGTCCTGTACGAAGAGCTTGC the value was -0.841; for TGAAGCTCTCTATATACTGGGC, -0.35.
